Screening results deposited in PubChem BioAssay by several laboratories.
tim23-1 inh = inhibits growth of tim23-1 mutant yeast. S. cerevisiae tim23-1 growth, BacTiter-Glo luminescence, 24 h. inhibition, % at 20 µM. 1.3% of 330,000 active;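 active = growth inhibition of the mutant yeast at or above 50%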;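 note: temperature-sensitive mutant grown at 25 °C; plate controls were DMSO-treated mutant yeast for no effect and medium wells lacking yeast for full effect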
tim10-1 inh = inhibits growth of tim10-1 mutant yeast; S. cerevisiae tim10-1 ts strain growth, BacTiter-Glo, 24 h; inhibition, % at 20 µM; 2.2% of 330,000 active;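 active = inhibition of at least 40%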;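 note: mutant grown at 25 °C; 0% = DMSO wells with yeast and 100% = wells holding no yeast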
TIM10 inh = inhibits growth of TIM10 yeast strain. S. cerevisiae TIM10 strain growth, BacTiter-Glo luminescence, 24 h. inhibition, % at 10 µM. 1.4% of 330,000 active. AID 463195;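 active = inhibition of 40% or more at the single tested concentration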;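 note: wild-type TIM10 isogenic control strain grown at permissive 25 °C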
PfHsp90 set2 = reduces growth (ATP signal) of yeast expressing P. falciparum Hsp90. S. cerevisiae expressing PfHsp90, BacTiter-Glo ATP, 48 h; yeast lacking PDR1 and PDR3 efflux regulators. inhibition, % at 9.4 µM. 0.32% of 310,000 active. AID 504621;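 active = every replicate shows inhibition above about 80%, whatever the replicate mean, limit read from the data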;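 note: 0% = DMSO neutral controls and 100% = 20 µM radicicol positive controls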
V-ATPase pHluor = regulators of yeast V-ATPase proton transport; S. cerevisiae, pHLuorin cytosolic pH fluorescence; response, % at 10 µM; 0.37% of 350,000 active; in the data active = response mostly above about 7.3%, no sharp cut-off; inactive = mostly below about 5.4%; note: actives read high
TIM10 conf = confirmation of TIM10 yeast growth inhibitors; 63% of 4,600 active; inhibition, % at 10 µM; S. cerevisiae tim10 strain growth, BacTiter-Glo luminescence, 24 h; shares compounds with TIM10 inh;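 active = inhibition of yeast growth at or above a set limit in either of two replicates at 10 µM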;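 note: this counterscreen used the strain with wild-type TIM10; 0% = yeast with DMSO and 100% = medium wells lacking yeast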
The depositor's hits bear a star; / = not tested or not shown. Shown are actives, neighbours in structure and some others; about 3.7% of the full set was active somewhere.

SMILES | tim23-1 inh | tim10-1 inh | TIM10 inh | PfHsp90 set2 | V-ATPase pHluor | TIM10 conf
C[C@@H]1CN([C@H](C)CO)C(=O)c2cc(Br)cnc2O[C@@H]1CN(C)Cc1ccc(F)cc1 | / | / | / | / | 3.3 | /
CN(C)/C=C1/Sc2ccccc2C1=O | 11.7 | 7.1 | -0.9 | -4.7 | -1.3 | /
O=C(Cc1cccs1)N(Cc1ccco1)C1(C(=O)NC2CCCCC2)CCCCC1 | 21.5 | 27.9 | 42.5* | -11.9 | -1.2 | 10.2
O=C(Nc1cc2c3c(c1)CC(=O)N3CCC2)C1CCCCC1 | 17.9 | 7.4 | 5.7 | -5.4 | -4.2 | /
Cc1cccc([C@@H]2[C@@H]3C(=O)N(Cc4ccccc4)C(=O)[C@@H]3[C@]3(CC(C)C)C(=O)N(c4cccc(F)c4)C(=O)N23)c1 | 31.1 | 17.7 | 4.7 | -2.2 | -2.7 | /
O=C(CNC(=O)C1CCCCC1)Nc1ccc(Cl)cc1 | -21.5 | -9.4 | 7.6 | -19.6 | -2.7 | /
O=[N+]([O-])/C=C/c1cn(Cc2ccccc2)c2ccccc12 | 43.7 | 34.8 | 46.5* | 93.1* | 0.9 | 56.1*
Cc1ccc(NC(=O)C2CCN(C(=O)OC(C)(C)C)CC2)cc1S(=O)(=O)N1CCCCC1 | 1.8 | 4.4 | 56.5* | -3.0 | 1.5 | 3.6
COc1cccc(C(=O)NCCS(=O)(=O)N(C)Cc2ccccc2)c1 | -4.0 | 0.1 | -3.2 | -4.7 | -3.1 | /
O=C(Nc1cccc(S(=O)(=O)N2CCCCC2)c1)c1ccc([N+](=O)[O-])o1 | -108.9 | -43.2 | 46.5* | -3.3 | -0.2 | 27.0
COc1ccc2[nH]c3c(c2c1)CCN1C(=O)C(CC(=O)NC(C)(C)C)C[C@H](C(=O)N2CCCCC2)[C@@]31CCc1ccccc1 (stereo not given in full) | 38.3 | 16.1 | 17.5 | 18.2 | 2.8 | /
O=C(NC1CCCCCCC1)NC1CCCCC1 | 32.8 | 29.6 | 49.6* | 7.7 | -0.4 | 23.5
COc1ccc(Cl)cc1NC(=O)C[n+]1cccc(C)c1 | 20.2 | 25.3 | -6.8 | 11.2 | 3.6 | /
Cc1ccc(C)c(NC(=S)NCc2ccc3c(c2)OCO3)c1 | 3.0 | 25.2 | 40.8* | -0.4 | 1.7 | -0.2
O=C(c1cccc(S(=O)(=O)Nc2ccccc2Cl)c1)N1CCN(c2ccccc2O)CC1 | 20.0 | 17.7 | 3.9 | -0.1 | -2.4 | /
O=C(CSc1nnc(-c2ccccc2O)o1)N1CCCCC1 | 24.8 | 0.1 | 7.3 | 1.3 | -2.0 | /
Oc1ccc(Cl)cc1C=Nc1ccccc1Br | 7.3 | 0.9 | -1.8 | -2.1 | -0.7 | /
Cc1cc(C)cc(C(=O)NC(=S)Nc2ccc(Cc3ccncc3)cc2)c1 | 33.6 | 19.2 | 47.1* | 20.1 | -3.4 | 8.6
COc1nnc(-c2ccc(N3CCOCC3)c(NC(=O)c3ccccc3)c2)c2ccccc12 | 42.0 | 28.0 | 40.1* | 30.7 | 0.4 | 24.0
O=[N+]([O-])c1nn(-c2cccc(Cl)c2)n(O)c1=NCc1cccnc1 | 27.8 | 31.5 | 14.0 | -29.9 | -3.6 | /
Cc1cc(Nc2cccc(Cl)c2)nc(-c2ccccc2O)n1 | 18.5 | 18.0 | 42.0* | -43.7 | 5.5 | 40.8*
COc1ccc(OC)c(NC(=S)NCCC(c2ccccc2)c2ccccc2)c1 | 10.7 | 30.0 | 46.0* | -39.4 | 5.0 | 14.1
C#CCSc1nnnn1-c1cccc(Cl)c1 | 19.1 | 3.8 | 48.7* | 8.1 | -1.9 | -23.0
CCOC(=O)C1=C(C)N(C)C(=S)NC1c1cccc(Cl)c1Cl (stereo not given) | 16.0 | 35.9 | 48.0* | -3.4 | 1.9 | 27.8
O=C(N=Nc1c(O)[nH]c2ccc(Br)cc12)c1ccccc1-n1cccc1 | 29.5 | 32.5 | 48.2* | 16.8 | 1.0 | 35.5*
SMILES | tim23-1 inh | tim10-1 inh | TIM10 inh | PfHsp90 set2 | V-ATPase pHluor | TIM10 conf
CN(C(=O)c1cccc(NC(=O)Cc2ccc(NC(=O)C3CCCN(C(=O)C4CCCC4)C3)cc2)c1)C1CC1 (stereo not given) | / | / | / | 18.4 | 1.2 | /
COc1ccc2nc3sc(C(=O)NCCCN4CCc5ccccc5C4)cc3cc2c1 | 42.7 | 13.8 | 49.0* | -18.5 | 0.9 | 57.0*
COc1ccc(-c2n[nH]c(=S)n2-c2ccc(C)cc2)cc1OC | 23.0 | 14.4 | 14.1 | 3.7 | 0.1 | /
CN(C)c1cccc2c1c(NC(=O)c1ccc(F)cc1)nn2C | 18.4 | -1.3 | -7.6 | -3.9 | -2.8 | /
COc1ccc(CNC(=S)Nc2ccccc2-c2ccccc2)cc1 | 14.7 | 23.8 | 47.7* | / | 2.2 | 30.4
O=C(Cn1cc(/C=C\[N+](=O)[O-])c2ccccc21)Nc1ccccc1 | 37.6 | 37.9 | 42.7* | 3.7 | 1.5 | 55.2*
COc1cccc(NC(=O)CCC2CCN(C(=O)C(OC)c3ccccc3)CC2)c1 (stereo not given) | / | / | / | / | 1.8 | /
COC(=O)c1cc(OCC(=O)Nc2ccc3c(c2)CCC3)cc(C(=O)OC)c1 | 14.9 | 0.1 | -0.1 | -4.3 | 2.9 | /
Cn1nc(C(=O)Nc2cccc(S(=O)(=O)N3CCCCC3)c2)c2ccccc2c1=O | 15.0 | 10.9 | -2.8 | / | 6.3 | /
Cc1c(C=O)c2ccccn2c1C(=O)c1cccs1 | 7.7 | 12.9 | -11.5 | 18.9 | -1.7 | /
COc1cc2c(cc1OC)CN(C(=O)c1ccc([N+](=O)[O-])o1)CC2 | 30.7 | 35.0 | 68.4* | 27.0 | -1.3 | 75.0*
COc1ccc(SC[C@H](Cc2ccccc2)N2CC[C@@H](C(C)(C)C)CCC2=O)cc1 | 24.5 | 9.7 | 9.0 | -7.3 | 2.6 | /
CC(OC(=O)c1ccc([N+](=O)[O-])s1)C(=O)Nc1ncc(Cl)cc1Cl (stereo not given) | 23.3 | 24.4 | 43.8* | -3.3 | 0.1 | 1.5
CC(=O)Oc1ccc2ccccc2c1C(NC(=O)Cc1ccccc1)c1ccc(Cl)cc1 (stereo not given) | 39.5 | 23.5 | 40.2* | -75.5 | -1.2 | 29.6
CCOC(=O)C1(Cc2cccc(F)c2)CCN(C(=O)COC)CC1 | 11.4 | 6.1 | -8.6 | 8.4 | -1.8 | /
O=[N+]([O-])c1cccc(/C=C/c2nc3ccc([N+](=O)[O-])cc3[nH]2)c1 | 42.1 | 20.1 | 54.3* | -20.1 | -2.4 | 58.2*
O=C(O)CCC(=O)Nc1cccc(-c2nc3ccccc3o2)c1 | 2.8 | 21.4 | 10.9 | -27.5 | -1.2 | /
CCC(C)(C)C1CCc2[nH]nc(C(=O)N/N=C(\C)c3ccco3)c2C1 (stereo not given) | 47.2 | 30.8 | 44.6* | -4.9 | 6.8 | 24.9
CCOc1ccc(C(NC(=O)CC)c2c(O)ccc3ccccc23)cc1 (stereo not given) | 18.7 | 26.1 | 9.2 | -18.1 | 1.4 | /
Cc1ccc(OCC(=O)Nc2ccc3c(c2)C(=O)NC3=O)c(C)c1 | 24.3 | 6.0 | 4.4 | 17.0 | 2.2 | /
Cc1cccc(C(=O)NNC(=O)C23CC4CC(CC(C4)C2)C3)c1O | 27.8 | 3.7 | 48.7* | 0.4 | -4.0 | 46.1*
S=C(c1cn(CCOc2ccccc2)c2ccccc12)N1CCCC1 | 27.6 | 29.3 | 49.6* | 2.1 | -0.2 | 31.6*
COc1ccc(C(CNC(=O)c2oc3c(Cl)cccc3c2C)N2CCCC2)cc1 (stereo not given) | 9.5 | 2.8 | 10.5 | 4.8 | -1.0 | /
